Assay outcomes deposited in PubChem by several laboratories.
Most compounds without a hit are left out; they make up all but 0.92% or so of the library.
Rv3671c inh = inhibits the M. tuberculosis serine protease Rv3671c; P9WHR9; inhibition, % at 5.96 µM; actives 0.048% (n = 320,000); AID 2606; in the data active = inhibition above about 38%;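 note: extracellular domain of Rv3671c used as enzyme; 0% = enzyme with DMSO and 100% = no enzyme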
Mtb UGM inh = inhibitors of M. tuberculosis UDP-galactopyranose mutase; purified UGM, fluorescence polarization probe displacement; inhibition, % at 10 µM; actives 0.06% (n = 320,000); AID 504406; in the data active = inhibition above about 10%, passing the limit was not always enough; inconclusive = no clear call, values can overlap the other calls
RecA intein inh = inhibitors of M. tuberculosis RecA intein splicing | P9WHJ3 | cell-free RecA intein splicing, fluorescence | inhibition, % (no concentration beside the values) | actives 0.75% (n = 290,000) | AID 2221; in the data active = inhibition above about 30%; inconclusive = no clear call, values can overlap the other calls;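 note: 0% = vehicle wells and 100% = reference inhibitor control wells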
Target sequence (P9WHJ3 whole entry, looked up): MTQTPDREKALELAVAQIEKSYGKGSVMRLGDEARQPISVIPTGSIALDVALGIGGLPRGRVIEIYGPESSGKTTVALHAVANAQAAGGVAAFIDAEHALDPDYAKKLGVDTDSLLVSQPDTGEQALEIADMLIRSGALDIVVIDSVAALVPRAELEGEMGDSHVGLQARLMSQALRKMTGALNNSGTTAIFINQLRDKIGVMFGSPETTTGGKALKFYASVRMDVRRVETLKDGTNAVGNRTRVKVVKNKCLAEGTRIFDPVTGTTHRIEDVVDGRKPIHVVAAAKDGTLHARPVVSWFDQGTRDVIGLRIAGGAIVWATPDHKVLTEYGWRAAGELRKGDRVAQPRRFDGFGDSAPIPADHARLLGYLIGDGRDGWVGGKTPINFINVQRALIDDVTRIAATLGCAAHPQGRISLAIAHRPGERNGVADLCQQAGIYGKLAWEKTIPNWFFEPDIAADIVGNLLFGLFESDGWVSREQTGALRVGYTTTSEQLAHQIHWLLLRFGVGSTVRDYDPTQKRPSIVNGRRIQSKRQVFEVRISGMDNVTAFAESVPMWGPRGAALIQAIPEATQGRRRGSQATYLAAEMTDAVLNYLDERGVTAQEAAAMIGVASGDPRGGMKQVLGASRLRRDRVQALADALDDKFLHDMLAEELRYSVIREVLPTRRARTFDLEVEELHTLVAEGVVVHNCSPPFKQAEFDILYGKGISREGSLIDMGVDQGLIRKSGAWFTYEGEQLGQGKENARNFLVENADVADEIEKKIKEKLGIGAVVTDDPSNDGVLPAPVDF
Mtb hypoxia inh = inhibitors of hypoxia-regulated fluorescent reporter in Mycobacterium tuberculosis; M. tuberculosis hypoxia-regulated fluorescent reporter, fluorescence; actives 0.1% (n = 300,000); fluorescence inhibition, % (test concentration not listed); in the data active = fluorescence inhibition mostly above about 23%, no sharp cut-off; inactive = mostly below about 17%
FadD28 FP inh = inhibitors of Mycobacterium tuberculosis FadD28 bisubstrate binding; actives 0.22% (n = 360,000); AID 588549; FadD28 bisubstrate probe binding, fluorescence polarization; inhibition, % at 12.5 µM; in the data active = inhibition above about 8.5%, passing the limit was not always enough; inconclusive = no clear call, values can overlap the other calls
Active calls of the source: *; i = inactive; ? = inconclusive; · = no result shown.

SMILES	Rv3671c inh	Mtb UGM inh	RecA intein inh	Mtb hypoxia inh	FadD28 FP inh
Oc1c(Cl)cc(Cl)cc1CN1CCN(Cc2ccccc2)CC1	4	0	6	-1	-2
CC(Sc1nnc(CNc2cccc3ccccc23)n1-c1ccccc1)C(=O)N/N=C/c1ccco1 (stereo not given)	4	0	3	·	25*
CC1=NN(c2ccccc2)C(=O)C1C=C1C(=O)NC(=O)N(c2cc(C)cc(C)c2)C1=O (stereo not given)	·	·	·	7	·
CCOc1ccc(/C(CCC(=O)O)=N/NC(=O)c2cccc(S(=O)(=O)Nc3ccccc3OC)c2)cc1	-10	11*	·	·	0
Cc1c(-c2cc(Br)ccc2O)nc2cc3c(cc2c1C)OCO3	-4	2	-8	4	29*
O=C(Nc1cccc(Cl)c1)c1cc(N=Nc2ccc([N+](=O)[O-])cc2Cl)ccc1O	13	5	0	70*	1
CCc1cccc2c(C(=O)Cn3nnc(-c4ccc(OC)c(OC)c4)n3)c[nH]c12	-5	1	1	·	73*
COc1ccccc1/C=N/Nc1cc(N(C)C)nc(N(C)C)n1	-13	1	44*	·	-1
O=C1CC2c3c(cccc3CN1Cc1ccccc1Cl)CC(O)C2O (stereo not given)	·	·	·	15	·
CC(C)CNC(=O)c1c(N)n(Cc2ccc3c(c2)OCO3)c2nc3ccccc3nc12	-87	0	55*	2	-4
CN(C)c1ccc(N=Nc2ccc(S(=O)(=O)O)cc2)c2ccccc12	0	5	·	·	14*
Cc1ccc(-c2cc(C(F)F)nc(S(C)(=O)=O)n2)cc1	-3	1	46*	13	-6
CN(C)c1ccc(N=Cc2nc(-c3ccccc3)oc2O)cc1	4	15*	-3	·	5
Cc1ccc(NC(=O)c2cc(-c3ccccc3)nn2-c2ccccc2)cc1	-9	-2	1	10	-2
COC(=O)c1ccc(COc2ccc(/C=N/NC(N)=S)cc2)o1	-3	2	·	·	51*
CCOC(=O)C1=NN(C(=O)c2ccc(OC)cc2)C(O)(c2ccc(Cl)cc2)C1 (stereo not given)	6	1	21	8	-1
O=c1cc(CSc2ccc(Cl)cc2)[nH]c2[nH]n(-c3ccccc3)c(=O)c12	10	-1	7	-2	?
CSc1cccc(NC(=O)CSc2ncccc2C(=O)Oc2cccc([N+](=O)[O-])c2)c1	-45	2	7	9	-2
O=C(O)COc1ccccc1C(Nc1cccnc1)c1cc(Cl)c2cccnc2c1O (stereo not given)	·	·	41*	19	-3
Cc1ccc(C2C(C#N)=C(N)Oc3nc(-c4ccccc4)[nH]c32)o1 (stereo not given)	-6	2	89*	11	4
O=C(Nc1cccc(Cl)c1)NC1CC2CCC1C2 (stereo not given)	0	2	3	32*	-1
O=C(N/N=C/c1c(O)n(Cc2ccccc2)c(=O)c2ccccc12)c1cccnc1	2	-1	-51	12	11*
CCOC(=O)CSc1nc(N)c(C#N)c(-c2ccc(OCC)cc2)c1C#N	1	0	-1	10	-1
CC(CSc1ccccc1)CN1CCC(NC(=O)OCc2ccccc2)CCC1=O (stereo not given)	·	·	·	8	·
CN(NC(=O)C=CC(=O)O)c1ncc(C(F)(F)F)cc1Cl	·	·	·	1	·
SMILES	Rv3671c inh	Mtb UGM inh	RecA intein inh	Mtb hypoxia inh	FadD28 FP inh
O=[N+]([O-])c1cccc(CN2C(Cc3ccccc3)COCCS2(=O)=O)c1 (stereo not given)	·	·	·	16	·
Cc1cc(C(=O)ON=C(N)c2ccc(C(C)(C)C)cc2)no1	·	·	·	9	·
CC(C)N1CCc2c(sc(NC(=O)c3cc4cc([N+](=O)[O-])ccc4s3)c2C(N)=O)C1	·	·	4	10	14*
OC(c1ccccc1)(c1nc(-c2ccc3c(c2)OCO3)cs1)C(F)(F)F (stereo not given)	·	·	·	·	-4
COC(=O)C1NC(C(NC(=O)COc2ccccc2)C(=O)NCc2ccsc2)SC1(C)C (stereo not given)	·	·	·	5	·
N#CC(=NNc1cccc(C(F)(F)F)c1)C(=O)c1csc(-c2cccnc2)n1	·	·	·	44*	·
Cc1nnc(Sc2cc(NCCO)c([N+](=O)[O-])c3nonc23)s1	·	·	93*	10	-3
CN1C2CCC1C(C(=O)N1CCOCC1)=C(O)C2 (stereo not given)	·	·	·	21	·
CC(=O)NC1=C(Nc2ccc(N(C)C)cc2)C(=O)c2ccccc2C1=O	-9	0	76*	·	-2
O=C(NN=C/C=C/c1ccc([N+](=O)[O-])cc1)C1COc2ccccc2O1 (stereo not given)	·	·	·	6	·
COC(=O)Cc1cc(=O)n(-c2ccccc2)[nH]1	-32	0	50*	13	1
COc1cccc(N2CCc3c(C)nc4ccc(Cl)cc4c32)c1	·	0	-2	13	·
CC1CN(C(C)CO)C(=O)c2cccc(NC(=O)c3ccncc3)c2OC1CN(C)C(=O)NC1CCCCC1 (stereo not given)	·	·	·	7	·
Cc1ccc(C)c(-n2nnnc2Sc2nnnn2-c2ccccc2)c1	3	-4	71*	7	-4
C=C1C2C[C@]3(C1O)C1CC4[C@@]5(C)CCC(O)[C@@]4(C1N(CC)C5)C3CC2O (stereo not given in full)	·	·	·	4	·
O=C(CSc1nnc(-c2ccco2)o1)NCCc1ccccc1	-1	-1	·	38*	-1
CC1C(=NO)CC(c2ccccc2)NC1c1ccccc1 (stereo not given)	·	·	·	12	·
O=C(OCC(=O)c1ccc(Cl)cc1Cl)c1ccccn1	6	-3	·	30*	-1
CCCCN(C(=O)CSc1nnc(-c2ccccc2)o1)c1c(N)n(CCC)c(=O)[nH]c1=O	-2	-2	·	30*	-5
Cc1ccc(NC(=O)COc2cccc(/C=C3\SC(=S)N(CCC(=O)O)C3=O)c2)cc1Cl	-19	0	31*	10	-1
O=C(COC(=O)c1ccc([N+](=O)[O-])o1)c1ccccc1	-12	-1	-2	11	-3
O=c1[nH][nH]c(C(F)(F)F)c1C=Nc1ccccc1	6	1	·	8	-1
N#Cc1c2ccccc2nc2ccccc12	1	-7	-2	62*	-1
COC(=O)C1=C(c2c(C)noc2C)CC2CCC1N2C(=O)NC1CC1 (stereo not given)	·	·	·	1	·
O=C(O)c1[nH]c2ccccc2c1C(c1cc(Br)ccc1O)c1c(C(=O)O)[nH]c2ccccc12	16	4	·	14	35*
O=C(CN(c1ccccc1)S(=O)(=O)c1ccccc1)NN=Cc1ccco1	·	·	·	12	·
CCN(CC)S(=O)(=O)c1ccc(N2CCN(S(=O)(=O)c3ccccc3)CC2)nc1	·	·	0	-4	-3
C#CCOCCOCCOCCNc1nc(N2CCN(C(=O)Cn3cc(CCCCN)nn3)CC2)nc(N2CCN(C(=O)C(C(C)CC)n3cc(CCCCN)nn3)CC2)n1 (stereo not given)	·	·	·	3	·
Cc1cccc(NC(=O)CN2C(=O)N/C(=C/c3cc(C)n(-c4ccncc4)c3C)C2=O)c1	-23	1	-1	2	11*
